Screening results: PubChem, National Center for Advancing Translational Sciences (NCATS)
NPC1 prom act – activators of NPC1 promoter | AID 485313 | 2.4% of 320,000 active | Potency, µM (top dose mostly 9.22 µM), for the others: at the highest dose activation, actives largely listed as activators | Huh7 NPC1 promoter luciferase reporter, 24 h; also: % of control where 0% means no effect; nearly all actives have a fitted effect of over 60% in size
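Stably transfected Huh7 (NPC1 promoter→luciferase), 1500 cells/well in Opti-MEM + 10% FBS, 2 h settle, then compound 24 h at 37 °C. Luminescence after 10 min with Amplite reagent.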
SMN2 splice enh – SMN2 splice variant enhancement; AID 1458; 2.8% of 210,000 active; HEK293 SMN2-luciferase splicing reporter, luminescence, 30-36 h; Potency, µM (series often up to 46.1 µM), for inactives: at the highest dose activity change, positive = activation, actives largely listed as activators; also: % of control where 0% means no effect; nearly all actives have a fitted effect of over 55% in size
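HEK293 cells carry an SMN2 […]–luciferase reporter in which exon 7 inclusion puts luciferase in frame. Cells were plated 10-12 h before compound addition, then incubated 30-36 h at 37C. ONE-Glo luminescence was read; sodium butyrate at 4.5 mM final served as control.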
FLuc counter – firefly luciferase modulation, counter-screen for miR-21 project; 6.9% of 360,000 active; Potency, µM (doses to about 57.5 µM), without a hit: at the top dose activity change, negative = inhibition, most hits filed as inhibitors; purified FLuc, Km substrates, luminescence inhibition; AID 588342; P08659;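 also: plate controls were vehicle for no effect and reference inhibitor for full effect; nearly all actives have a fitted effect of over 55% in size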
Target sequence (P08659 whole entry, looked up): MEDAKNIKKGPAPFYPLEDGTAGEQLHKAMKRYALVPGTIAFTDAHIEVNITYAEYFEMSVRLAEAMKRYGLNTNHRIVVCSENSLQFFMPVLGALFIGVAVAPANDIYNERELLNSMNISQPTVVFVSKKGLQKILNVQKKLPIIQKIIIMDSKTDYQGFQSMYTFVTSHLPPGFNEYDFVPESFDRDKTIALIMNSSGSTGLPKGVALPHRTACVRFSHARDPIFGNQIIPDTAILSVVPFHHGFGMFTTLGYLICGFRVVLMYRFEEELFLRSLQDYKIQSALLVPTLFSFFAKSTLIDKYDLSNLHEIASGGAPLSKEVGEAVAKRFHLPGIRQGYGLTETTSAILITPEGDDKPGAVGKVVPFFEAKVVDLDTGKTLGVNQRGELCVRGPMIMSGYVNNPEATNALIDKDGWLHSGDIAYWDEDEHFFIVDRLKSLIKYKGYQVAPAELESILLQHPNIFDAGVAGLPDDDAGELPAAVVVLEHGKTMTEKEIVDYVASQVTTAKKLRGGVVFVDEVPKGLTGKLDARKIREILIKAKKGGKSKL
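Purified P. pyralis luciferase (10nM final) with 10uM D-luciferin and 10uM ATP (Km levels) in 50mM Tris acetate pH 7.5, 10mM Mg acetate, 0.01% Tween-20, 0.05% BSA; qHTS 6-point titration, ~60 µM downward; luminescence read.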
KinaseGlo FLuc – Kinase-Glo luciferase inhibition (counter-screen); 0.28% of 200,000 active; Potency, µM (top dose mostly 38.3 µM), inactives show top-dose activity change, negative = inhibition, usual class: inhibitors; Q27757; Kinase-Glo luciferase, ATP luminescence, 8 min; also: % is scaled to controls: 0 for no effect and ±100 for the full control effect; nearly all actives have a fitted effect of over 60% in size
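Compounds were added to a substrate mix at pH 7.2 (50 mM imidazole, 10 uM ATP, within the enzyme's linear range), followed by Kinase-Glo detection reagent; luminescence was measured after 8 minutes at ambient temperature.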
Rab9 promoter act – activates the Rab9 promoter; 2.8% of 320,000 active; Potency, µM (series often up to 9.22 µM), without a hit: at the top dose activation, negative = inhibition, usual class: activators; Huh7 Rab9 promoter-luciferase reporter, luminescence, 24 h; AID 485297; also: % of control where 0% means no effect; nearly all actives have a fitted effect of over 60% in size
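Stable Rab9-luc Huh7, 1500 cells/well, 2 h settle; cmpd in DMSO, 24 h, 37 °C/5% CO2; luciferase reagent 10 min RT; luminescence.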
ELG1 genotoxic – genotoxicity induction in ELG1-luciferase HEK293T cells. Potency, µM (doses to about 46 µM), without a hit: top-dose activity change, positive = activation, most hits filed as activators. 1.3% of 330,000 active. HEK293T ELG1-luciferase reporter, luminescence, 16 h; also: % of control where 0% means no effect; nearly all actives have a fitted effect of over 60% in size
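Cells (2,000/well) expressing the ELG1-luciferase fusion are dosed by pin tool and kept 16 hr at 37 °C, 5% CO2. Signal comes from ONE-Glo luciferase reagent after 30 min at room temperature.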
The depositor's hits bear a star; ? = inconclusive; nt = not tested or not shown; [ ] = remark or other dose. The list is not random: actives were taken first. Their share in the collection is about 7.5%. Calls follow the shape of the dose curve; as a rule, active = well fitted curve in the direction sought with a large enough effect; inconclusive = small, poorly fitted or top-dose-only effect, or another doubt; inactive = no such curve, though single readings can be large; an effect the other way counts as inactive or inconclusive. Potency is read from the fitted curve at half-maximal effect.

SMILES	NPC1 prom act	SMN2 splice enh	FLuc counter	KinaseGlo FLuc	Rab9 promoter act	ELG1 genotoxic
O=C(Nc1ccccn1)c1ccc(-c2ccccc2)cc1	0.1µM*	nt	0.213µM*	nt	0.0891µM*	?
CNc1nc(-c2ccc([N+](=O)[O-])cc2)cs1	?	5.8%	12µM*	-4.1%	?	2.9%
COc1nc(-c2ccccc2)ccc1-c1noc(C)n1	nt	13.6%	?	-1.3%	nt	nt
Cc1ccc(NC(=O)Cn2c(=O)n(CCCCC(=O)NCCc3ccccc3)c(=O)c3ccccc32)cc1	nt	-1.7%	-1.0%	nt	nt	nt
CCOC(=O)Cc1csc(NC(=O)c2ccncc2)n1	0.3%	-27.4%	-2.6%	-8.1%	-2.7%	-6.3%
O=C(Cc1ccccc1F)Nc1nc2ccccc2[nH]1	10.7%	18.3%	-17.4%	2.2%	21.8%	10.4%
CCOC(=O)c1ccc(NC(=S)N(CCN(C)C)Cc2cccs2)cc1	-8.4%	3.55µM*	-1.4%	6.6%	-1.2%	-10.7%
CCc1ccccc1NC(=O)c1cnc2sc(N3CCOCC3)nn2c1=O	nt	nt	0.9%	nt	nt	nt
Cc1cc(/C=C2\SC(=S)NC2=O)c(C)[nH]1	7.8%	19.0%	10.7µM*	2.2%	9.2%	?
N#Cc1cccc(NC(=O)CNc2cccc(S(=O)(=O)N3CCCCC3)c2)c1	-1.5%	nt	-11.9%	nt	-1.4%	-7.4%
CC(Nc1oc(-c2ccccc2)nc1-c1cccc2ccccc12)c1ccccc1 (stereo not given)	nt	13.9%	nt	-3.4%	nt	nt
COc1ccc(-n2nc(C(=O)NCC(=O)N3CCN(c4ccccc4)CC3)c3ccccc3c2=O)cc1OC	?	nt	0.849µM*	nt	13.5%	4.2%
CCOC(=O)C1CCN(c2nc(C)cc(C)c2C#N)CC1	-1.9%	-0.7%	3.3%	0.5%	-1.7%	-1.4%
C=CCn1c(SCc2c(C)noc2C)nc2ccccc2c1=O	-22.1%	-18.3%	0.7%	-0.8%	-17.5%	10.3µM*
CCOc1cc(-c2nc(-c3ccc(C)nc3OC)no2)cc(OCC)c1OCC	-4.1%	-3.5%	0.3%	-1.4%	0.8%	-4.8%
CC(C)(OC1OC(CO)C(O)C(O)C1O)[C@H]1Oc2ccc3ccc(=O)oc3c2[C@H]1O (stereo not given in full)	1.9%	16.3%	-2.3%	-0.4%	2.9%	3.7%
CCSc1nnc(NC(=O)c2ccc3c(c2)OCO3)s1	2.51µM*	10µM*	6.75µM*	-3.1%	1.58µM*	2.06µM*
COc1cc(C(=O)NCC(=O)NNC(=O)C2COc3ccccc3O2)cc(OC)c1OC (stereo not given)	-2.3%	nt	0.2%	nt	1.2%	2.1%
Cc1cc(C(=O)Nc2ccc(Br)cn2)sc1C	1µM*	nt	nt	nt	2.24µM*	?
COc1ccc2nc(NC(=O)C3=NN(c4ccccc4)C(=O)CC3)sc2c1	-3.8%	6.9%	?	0.1%	1.2%	1.1%
CC(=O)Oc1ccc(-c2nc(-c3cccnc3)no2)cc1	3.55µM*	?	6.01µM*	-27.6%	?	5.8µM*
CC(C)(C)c1ccc(OCCC(=O)OCC(=O)NC2CCCCC2)cc1	0.8%	nt	16.9µM*	nt	1.9%	1.8%
CC[C@H](C)C(=O)O[C@H]1CCC=C2C=C[C@H](C)[C@H](CC[C@@H]3C[C@@H](O)CC(=O)O3)[C@H]21	-17.4%[46.1 µM]	?	-11.5%	-3.9%	-14.3%[46.1 µM]	7.3%
Cc1cccc(CCNC(=O)C2CCC(CNS(=O)(=O)c3ccccc3)CC2)c1 (stereo not given)	nt	nt	-1.0%	nt	nt	nt
c1ccc(-c2noc(CC3CCCCC3)n2)nc1	3.55µM*	nt	9.53µM*	-3.5%	1.12µM*	?
SMILES	NPC1 prom act	SMN2 splice enh	FLuc counter	KinaseGlo FLuc	Rab9 promoter act	ELG1 genotoxic
O=C(N/N=C/c1ccco1)c1cc2ccccc2o1	15.4%	nt	16.9µM*	nt	19.0%	11.5%
O=C(Nc1ccc(NC(=O)C2CCCCC2)cn1)c1ccco1	0.708µM*	nt	1.69µM*	nt	0.447µM*	0.651µM*
Cc1c(NC(=O)c2ccco2)cccc1-c1nc2cccnc2s1	6.1%	-11.2%	23.9µM*	-3.3%	-2.4%	-14.7%
CCOc1ccccc1NC(=O)c1ccc(NC(=O)c2ccco2)cc1	2.9%	-8.2%	-3.0%	9.0%	-2.4%	0.5%
Cc1csc(NC(=O)/C=C/c2ccc(C)o2)n1	15.1%	20µM*	10.7µM*	0.2%	27.3%	18.3%
O=C(N/N=C/c1ccc2c(c1)OCO2)c1ccc2ccccc2n1	1.6%	0.8%	3.01µM*	-10.3%	14.8%	?
C/C(=N/NC(=O)c1ccc(Br)o1)c1ccncc1	2.3%	6.3%	?	-3.3%	-1.9%	1.0%
O=C(Nc1nc2ccccc2[nH]1)c1cc2ccccc2o1	2.24µM*	4.47µM*	1.35µM*	-12.7%	1.12µM*	2.31µM*
CCC1=C2CC[C@H]3C(=O)N(CC(=O)OC)C(=O)[C@H]3[C@H]2[C@@]2(Cc3ccccc3)C(=NCCc3c[nH]c4ccccc34)OC(=O)N2C1=O	nt	-12.7%	nt	-1.7%	nt	nt
COc1cc(Cl)c(C)cc1NC(=O)c1cc2ccc3cccnc3c2[nH]1	nt	nt	-7.2%	nt	nt	nt
Cc1cccc(OCC(=O)N2CCN(C(=O)Cc3ccccc3)CC2)c1	-3.4%	-6.6%	2.9%	1.8%	-2.1%	-2.4%
O=C(OCC(=O)C12CC3CC(CC(C3)C1)C2)c1ccc(O)cc1O	6.4%	nt	19µM*	nt	17.7%	23.1µM*
C[C@H]1Cc2c(COc3ccccc3)nc3c(c2CO1)CN(S(=O)(=O)c1ccc(Cl)c2nonc12)CC3	nt	-0.7%[9.22 µM]	nt	-7.2%[7.66 µM]	nt	nt
CCOC(=O)c1cccc(NC(=O)/C=C/c2ccc([N+](=O)[O-])cc2)c1	3.0%	-56.0%	2.69µM*	0.5%	8.0%	2.1%
COC(=O)C1Cc2ccccc2CN1S(=O)(=O)c1ccc(F)cc1 (stereo not given)	1.1%	nt	1.1%	nt	-2.2%	2.5%
Cc1cc(C)n(C(=O)N(c2ccccc2)c2ccccc2)n1	2.3%	nt	-0.1%	nt	0.5%	-8.5%
CC(C)CC(=O)NC(=S)Nc1ccc(NC(=O)c2ccco2)cc1	5.1%	14.2%	1.1%	0.1%	-9.1%	-1.5%
O=C(Nc1ccc(O)cc1)/C(=C\C=C\c1ccccc1)NC(=O)c1ccccc1	-3.2%	nt	9.53µM*	nt	2.5%	-8.6%
CN1CCN(C(=S)Nc2ccc(Cl)cc2Cl)CC1	6.1%	-37.9%	-15.3%	-2.4%	13.6%	0.1%
O=[N+]([O-])c1ccc(S(=O)(=O)NCc2nc3cccnc3n2Cc2ccccc2Cl)cc1	nt	nt	-10.3%	nt	nt	nt
O=C(Nc1ccccn1)c1ccc(Cl)s1	2.24µM*	nt	?	nt	3.98µM*	?
O=C(N/N=C\c1cccc([N+](=O)[O-])c1O)C1COc2ccccc2O1 (stereo not given)	5.7%	15.5%	19µM*	1.3%	-4.8%	2.2%
CCc1cccc(NC(=O)c2cccc(S(=O)(=O)N3CCN(C)CC3)c2)c1	-1.6%	nt	1.8%	nt	0.9%	0.8%
CCOc1cc2c(C#N)c(N3CCCCC3)nc(N)c2c(N)n1	0.9%	-20.2%	15.1µM*	-5.5%	?	?
O=C1C2=C(Nc3ccccc3SC2c2ccc(C(F)(F)F)cc2)c2ccccc21 (stereo not given)	nt	-73.8%	2.7%	nt	nt	nt
